Measurements as given in PubChem BioAssay (Tox21).
Results filed as inconclusive are left out. Calls of active or inactive are those of the source. Unless noted, calls come from the whole dose curve; as a rule, active = well fitted curve in the direction sought with a large enough effect in the repeat runs; inconclusive = weak or mixed curves; inactive = no such curve, though single readings can be large; an effect the other way counts as inactive or inconclusive.

Experiments:
[1] = qHTS RealTime-Glo MT Cell Viability Assay in HEK293 cells - 0 hour (AID 1224880); note: top concentration of the series differs between compounds; nearly all actives have a fitted effect of over 45% in size
Outline: (§1)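 Luminescence, which tracks viable cell number through reduction of the prosubstrate to a NanoLuc substrate, was read over continuous 37 C culture. Cells (600/well) were premixed with reagent and rested 5 h before 23 nL of compound in DMSO was pinned.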

[2] = A CellTox Green Cytotoxicity Assay to monitor cytotoxicity in HEK293 cells - 32 hour (AID 1224881); note: nearly all actives have a fitted effect of over 40% in size
Outline: (§2)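 Fluorescence from a DNA-binding dye excluded by viable cells was measured repeatedly in the same HEK293 wells (600 cells/well) during continuous compound exposure at 37 C. Each assay gives one read point: 0, 8, 16, 24, 32 or 40 h.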

[3] = A CellTox Green Cytotoxicity Assay to monitor cytotoxicity in HepG2 cells - 0 hour (AID 1224882); note: nearly all actives have a fitted effect of over 35% in size
Outline: (§3)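 Real-time cytotoxicity: fluorescence of a cell-impermeant cyanine dye binding DNA of dead HepG2 cells, measured repeatedly (0–40 h) during compound exposure at 37 C. Cells seeded 600/well with reagent, dosed after 5 h.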

[4] = A CellTox Green Cytotoxicity Assay to monitor cytotoxicity in HepG2 cells - 32 hour (AID 1224883); note: nearly all actives have a fitted effect of over 50% in size
Outline: as §3

[5] = qHTS RealTime-Glo MT Cell Viability Assay in HepG2 cells - 16 hour (AID 1224885); note: nearly all actives have a fitted effect of over 50% in size
Outline: (§4)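 HepG2 cells were seeded at 600 cells/well together with NanoLuc luciferase and a cell-permeant prosubstrate, preincubated 5 h at 37 C/5% CO2, then pin-dosed with compounds in DMSO. Nonlytic luminescence from viable cells was read at each time point.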

[6] = qHTS RealTime-Glo MT Cell Viability Assay in HEK293 cells - 24 hour (AID 1224886); note: top concentration of the series differs between compounds; nearly all actives have a fitted effect of over 50% in size
Outline: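 HEK293 cells were seeded at 600 cells/well together with NanoLuc luciferase and cell-permeant prosubstrate, preincubated 5 h at 37 C/5% CO2, then given compound in DMSO by pintool. Luminescence from viable-cell prosubstrate reduction was read repeatedly over 40 h.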

[7] = qHTS RealTime-Glo MT Cell Viability Assay in HEK293 cells - 8 hour (AID 1224887); note: top concentration of the series differs between compounds; nearly all actives have a fitted effect of over 50% in size
Outline: as §1

[8] = A CellTox Green Cytotoxicity Assay to monitor cytotoxicity in HEK293 cells - 16 hour (AID 1224888); note: nearly all actives have a fitted effect of over 35% in size
Outline: as §2

[9] = qHTS RealTime-Glo MT Cell Viability Assay in HepG2 cells - 0 hour (AID 1224889); note: nearly all actives have a fitted effect of over 50% in size
Outline: as §4

[10] = A CellTox Green Cytotoxicity Assay to monitor cytotoxicity in HepG2 cells - 8 hour (AID 1224890); note: nearly all actives have a fitted effect of over 45% in size
Outline: as §3

[11] = qHTS assay to identify small molecule antagonists of the estrogen receptor alpha (ER-alpha) signaling pathway using the BG1 cell line in the presence of 0.1 nM 17-beta-estradiol - cell viability counter screen (AID 1259241); note: nearly all actives have a fitted effect of over 40% in size
Outline: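 Viability in VM7Luc4E2 cells after 22 hr compound exposure under 0.1 nM 17beta-estradiol stimulation, by CellTiter-Fluor.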

[12] = qHTS assay to identify small molecule antagonists of the androgen receptor (AR) signaling pathway using the MDA cell line in the presence of 0.5 nM R1881 - cell viability counter screen (AID 1259242); note: nearly all actives have a fitted effect of over 45% in size
Outline: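 Live-cell protease activity was measured by CellTiter-Fluor fluorescence after 30 min. Before that, MDA-kb2 MMTV-luciferase cells had 16 hr at 37C without CO2, exposed to test compounds and 0.5 nM R1881 final.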

[13] = qHTS assay to identify small molecule HDAC inhibitors (AID 1259364); note: top concentration of the series differs between compounds; nearly all actives have a fitted effect of over 45% in size
Outline: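 Luminescence read after 30 min room-temperature HDAC-Glo incubation measures cellular class I/II HDAC activity. Compounds were applied for 2 hr at 37 C to HCT-116 wild-type cells seeded the day before.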

[14] = qHTS assay to identify small molecule HDAC inhibitors - cell viability counter screen (AID 1259365)
Outline: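 Cytotoxicity was gauged in wild-type HCT-116 cells after a brief 2hr treatment with DMSO-dissolved compounds at 37C and 5% CO2, using CellTiter-Glo luminescence developed for 30min at room temperature.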

[15] = qHTS assay to identify small molecule agonists of the sonic hedgehog signaling (Shh) pathway - cell viability counter screen (AID 1259366); note: nearly all actives have a fitted effect of over 50% in size
Outline: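 Stable Gli1-Luc NIH/3T3 clone, 2,000 cells/well. Compound exposure 24hr at 37C. Read-out: CellTiter-Fluor fluorescence.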

[16] = qHTS assay to identify small molecule antagonists of the sonic hedgehog signaling (Shh) pathway - cell viability counter screen (AID 1259367); note: nearly all actives have a fitted effect of over 55% in size
Outline: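 Fluorescence read-out (CellTiter-Fluor, 1 hr at 37C) taken after 23 hr compound treatment of 3T3 Gli1-Luc cells stimulated with conditioned medium. Cells were seeded at 2,000 per well and pre-incubated 4 hr.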

[17] = molecular target: Estrogen receptor (Homo sapiens) (UniProt P03372); assay: qHTS assay to identify small molecule antagonists of the estrogen receptor alpha (ER-alpha) signaling pathway using the BG1 cell line in the presence of 0.1 nM 17-beta-estradiol (AID 1259244); note: nearly all actives have a fitted effect of over 50% in size
Outline: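 Luciferase luminescence (ONE-Glo, 30 min at room temperature) was read after 22 hr at 37C exposure to compounds plus 17beta-estradiol at 0.1 nM final. Cells were VM7Luc4E2 with endogenous ER-alpha and an ERE-driven luciferase, pre-cultured 5 days in hormone-depleted medium.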

[18] = qHTS assay to identify small molecule phospholipidosis (PLD) inducers (AID 1259344; active = well fitted curve in the direction sought with a large enough effect; an effect the other way counts as inactive or inconclusive)
Outline: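 Read-out is LipidTOX Red fluorescence (ex 595/em 615) imaged in HepG2 cells after 24 h compound exposure at 37 C, with Hoechst nuclear counterstain (ex 352/em 461) allowing per-cell normalisation.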

[19] = molecular target: Androgen receptor (Homo sapiens) (UniProt P10275); assay: qHTS assay to identify small molecule antagonists of the androgen receptor (AR) signaling pathway using the MDA cell line in the presence of 0.5 nM R1881 (AID 1259243); note: nearly all actives have a fitted effect of over 50% in size
Outline: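 Luminescent reporter readout (ONE-Glo, 30 min, room temperature) after 16 hr co-treatment of MDA-kb2 cells with test compounds and 0.5 nM R1881 final, at 37C without CO2. The MMTV-driven luciferase responds to both AR and GR.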

[20] = A CellTox Green Cytotoxicity Assay to monitor cytotoxicity in HEK293 cells - 8 hour (AID 1224884); note: nearly all actives have a fitted effect of over 35% in size
Outline: as §2

Measured: Potency

Sequence of Estrogen receptor (Homo sapiens) (P03372 whole entry, looked up): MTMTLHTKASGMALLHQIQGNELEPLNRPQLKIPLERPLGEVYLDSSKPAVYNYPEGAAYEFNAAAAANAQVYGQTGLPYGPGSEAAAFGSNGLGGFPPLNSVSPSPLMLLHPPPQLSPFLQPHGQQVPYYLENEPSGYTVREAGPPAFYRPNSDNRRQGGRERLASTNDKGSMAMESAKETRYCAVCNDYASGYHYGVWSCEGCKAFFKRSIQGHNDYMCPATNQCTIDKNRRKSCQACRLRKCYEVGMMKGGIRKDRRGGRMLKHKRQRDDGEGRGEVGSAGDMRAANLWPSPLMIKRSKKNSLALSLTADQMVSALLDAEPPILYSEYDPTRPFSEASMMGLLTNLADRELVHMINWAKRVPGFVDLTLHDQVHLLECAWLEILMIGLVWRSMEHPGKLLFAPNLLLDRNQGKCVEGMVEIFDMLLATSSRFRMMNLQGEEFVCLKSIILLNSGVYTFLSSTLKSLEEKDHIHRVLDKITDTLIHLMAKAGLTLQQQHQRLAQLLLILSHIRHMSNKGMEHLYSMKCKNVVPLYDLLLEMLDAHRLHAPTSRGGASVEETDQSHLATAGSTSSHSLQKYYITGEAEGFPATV
Sequence of Androgen receptor (Homo sapiens) (P10275 whole entry, looked up): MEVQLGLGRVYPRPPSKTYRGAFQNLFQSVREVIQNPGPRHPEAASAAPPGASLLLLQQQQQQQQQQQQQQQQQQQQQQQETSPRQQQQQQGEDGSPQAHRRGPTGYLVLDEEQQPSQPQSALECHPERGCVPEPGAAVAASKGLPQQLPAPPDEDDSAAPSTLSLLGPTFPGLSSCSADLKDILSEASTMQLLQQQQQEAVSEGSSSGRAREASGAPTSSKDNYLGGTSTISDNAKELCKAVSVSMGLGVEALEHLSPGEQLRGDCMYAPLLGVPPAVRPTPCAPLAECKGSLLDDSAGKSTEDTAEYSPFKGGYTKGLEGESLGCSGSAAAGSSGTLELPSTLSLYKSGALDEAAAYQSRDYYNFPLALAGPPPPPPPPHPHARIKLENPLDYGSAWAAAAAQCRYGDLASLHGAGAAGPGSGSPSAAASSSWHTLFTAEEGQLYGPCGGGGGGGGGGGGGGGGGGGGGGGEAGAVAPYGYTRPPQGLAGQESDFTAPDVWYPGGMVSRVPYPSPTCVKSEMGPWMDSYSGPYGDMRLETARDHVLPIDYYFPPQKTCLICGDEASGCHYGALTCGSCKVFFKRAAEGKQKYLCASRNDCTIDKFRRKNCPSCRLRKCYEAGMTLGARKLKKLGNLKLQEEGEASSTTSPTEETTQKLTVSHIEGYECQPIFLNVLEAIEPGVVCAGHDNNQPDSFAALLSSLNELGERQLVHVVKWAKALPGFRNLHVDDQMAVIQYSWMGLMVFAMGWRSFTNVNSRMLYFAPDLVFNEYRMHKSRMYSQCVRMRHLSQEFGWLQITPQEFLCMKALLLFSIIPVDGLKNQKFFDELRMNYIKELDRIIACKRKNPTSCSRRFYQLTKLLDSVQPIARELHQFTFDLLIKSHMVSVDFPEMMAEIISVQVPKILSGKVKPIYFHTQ

CCOC(=O)CC(SP(=O)(OC)OC)C(=O)OCC (configuration not stated)
not listed: [17] | [18] | [19] | [20]
inactive: all other assays above

C[C@H]1C(=O)O[C@@H]2CCN3CC=C(COC(=O)[C@](C)(O)[C@]1(C)O)[C@H]23
not listed: [16] | [19] | [20]
inactive: all other assays above

C=CC(=O)OCCCCCC(C)C
not listed: [16] | [18] | [20]
inactive: all other assays above

Cc1cccc(N)c1C
not listed: [3] | [16] | [18] | [19]
inactive: all other assays above

Nc1ncc([N+](=O)[O-])s1
not listed: [16] | [18] | [19] | [20]
inactive: all other assays above

N#CN=C(N)N
not listed: [18] | [19] | [20]
inactive: all other assays above

Cc1cccc(N)c1
not listed: [16] | [18] | [19] | [20]
inactive: all other assays above

COS(=O)(=O)OC
not listed: [18] | [19] | [20]
inactive: all other assays above
